Data: PubChem BioAssay
Unmarked numbers belong to inactive results. A call without a number means that no potency is given here. For some assays here: Potency and affinity values are given separately. Activity calls are given as the source filed them. Unless noted, no rule for the calls is given here.

Legend:
[1] = antimalarial activity against Dd2 strain (AID 2302;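 active = growth inhibition above 50% at the single 2 µM test dose, taken to imply half-maximal potency below 2 µM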); settings: P. falciparum Dd2 in RBCs, LDH growth readout, 72 h; at 2 µM; stronger effect = higher value
[2] = HepG2 cytotoxicity, primary screen, cytotoxicity control for P. falciparum antimalarial project, cell-based, ATP luminescence (AID 2303;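 active = inhibition above 50%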); settings: HepG2 viability, 24-48 h, at 10 µM, stronger effect = higher value
[3] = molecular target: L-lactate dehydrogenase (Plasmodium falciparum (isolate CDC / Honduras)) (UniProt Q27743); assay: PfLDH activity inhibition – cell lysate, 3D7 strain, counter-screen for P. falciparum growth inhibition project (AID 2304); settings: P. falciparum 3D7 crude extract, LDH APAD/NBT absorbance; at 2 µM; stronger effect = higher value
[4] = inhibition of 3D7 malaria parasite growth – strain 3D7 (AID 2306); settings: P. falciparum 3D7 erythrocytic growth, LDH absorbance, 72 h; at 2 µM; stronger effect = higher value
[5] = molecular target: Calcium-dependent protein kinase 1 (Plasmodium falciparum (isolate 3D7)) (UniProt P62344); assay: PfCDPK1 kinase inhibitors, biochemical, TCAMS library (AID 1159585; cut-off not given, nearly all actives have IC50 up to about 0.98 µM;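 also: inhibitors leave more ATP so luminescence rises with inhibition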); settings: recombinant PfCDPK1, Kinase-Glo ATP depletion luminescence
[6] = molecular target: Plasmodium falciparum protein kinase 6 (PK6, PF3D7_1337100) (UniProt Q8IDW1); assay: PfPK6 kinase inhibitors, biochemical, TCAMS library (AID 1159586); settings: recombinant PfPK6, Kinase-Glo ATP depletion luminescence
[7] = molecular target: Protein kinase 7 (PK7), Plasmodium falciparum 3D7 (PF3D7_0213400) (UniProt Q7YTF7); assay: inhibition of Plasmodium PK7 catalytic activity – biochemical, TCAMS antimalarial set, Kinase-Glo luminescence (AID 1159587); settings: recombinant PfPK7, Kinase-Glo ATP depletion luminescence
[8] = molecular target: Calcium-dependent protein kinase 4 (Plasmodium falciparum (isolate 3D7)) (UniProt Q8IBS5); assay: PfCDPK4 kinase inhibitors, biochemical, TCAMS library (AID 1159588; cut-off not given, nearly all actives have IC50 up to about 0.91 µM); settings: recombinant PfCDPK4, Kinase-Glo ATP depletion luminescence
Calcium-dependent protein kinase 4 (Plasmodium falciparum (isolate 3D7)), sequence (Q8IBS5 whole entry, looked up): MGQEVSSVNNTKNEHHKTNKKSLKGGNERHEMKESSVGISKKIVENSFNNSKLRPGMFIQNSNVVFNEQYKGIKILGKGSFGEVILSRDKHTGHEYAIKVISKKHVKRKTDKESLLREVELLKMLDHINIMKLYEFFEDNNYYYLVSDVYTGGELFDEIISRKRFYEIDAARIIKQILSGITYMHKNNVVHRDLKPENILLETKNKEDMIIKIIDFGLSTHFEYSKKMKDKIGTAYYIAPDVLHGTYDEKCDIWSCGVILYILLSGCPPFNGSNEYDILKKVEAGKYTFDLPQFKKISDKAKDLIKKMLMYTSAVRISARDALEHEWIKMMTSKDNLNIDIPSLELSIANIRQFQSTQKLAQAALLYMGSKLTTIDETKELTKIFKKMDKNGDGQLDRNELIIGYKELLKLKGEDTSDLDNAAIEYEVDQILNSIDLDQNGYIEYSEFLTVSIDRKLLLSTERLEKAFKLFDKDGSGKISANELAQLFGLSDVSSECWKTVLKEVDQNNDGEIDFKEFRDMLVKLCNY

Calcium-dependent protein kinase 1 (Plasmodium falciparum (isolate 3D7)), sequence (P62344 whole entry, looked up): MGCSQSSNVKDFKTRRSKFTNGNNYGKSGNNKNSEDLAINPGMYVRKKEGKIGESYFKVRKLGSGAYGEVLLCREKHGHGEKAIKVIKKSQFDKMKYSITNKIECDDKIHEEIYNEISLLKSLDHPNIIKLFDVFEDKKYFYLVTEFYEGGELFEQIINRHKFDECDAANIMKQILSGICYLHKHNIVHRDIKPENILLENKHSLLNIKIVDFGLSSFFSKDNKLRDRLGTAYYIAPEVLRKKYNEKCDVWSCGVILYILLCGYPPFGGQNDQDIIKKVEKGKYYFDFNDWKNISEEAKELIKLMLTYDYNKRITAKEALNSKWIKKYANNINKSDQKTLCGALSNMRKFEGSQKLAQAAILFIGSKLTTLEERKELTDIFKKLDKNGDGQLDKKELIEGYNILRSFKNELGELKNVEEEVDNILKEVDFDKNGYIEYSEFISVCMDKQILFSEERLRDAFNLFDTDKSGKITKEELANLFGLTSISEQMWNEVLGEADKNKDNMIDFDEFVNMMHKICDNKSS
L-lactate dehydrogenase (Plasmodium falciparum (isolate CDC / Honduras)), sequence (Q27743 whole entry, looked up): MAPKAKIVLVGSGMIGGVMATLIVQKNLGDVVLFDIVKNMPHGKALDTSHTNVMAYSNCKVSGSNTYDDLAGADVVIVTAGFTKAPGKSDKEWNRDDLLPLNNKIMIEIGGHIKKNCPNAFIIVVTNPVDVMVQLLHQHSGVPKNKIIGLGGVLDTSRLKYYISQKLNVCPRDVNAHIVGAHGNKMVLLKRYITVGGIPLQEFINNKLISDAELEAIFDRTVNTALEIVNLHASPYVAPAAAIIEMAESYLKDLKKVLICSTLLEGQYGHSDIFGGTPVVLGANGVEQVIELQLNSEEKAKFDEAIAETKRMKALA
Plasmodium falciparum protein kinase 6 (PK6, PF3D7_1337100), sequence (Q8IDW1 1-305): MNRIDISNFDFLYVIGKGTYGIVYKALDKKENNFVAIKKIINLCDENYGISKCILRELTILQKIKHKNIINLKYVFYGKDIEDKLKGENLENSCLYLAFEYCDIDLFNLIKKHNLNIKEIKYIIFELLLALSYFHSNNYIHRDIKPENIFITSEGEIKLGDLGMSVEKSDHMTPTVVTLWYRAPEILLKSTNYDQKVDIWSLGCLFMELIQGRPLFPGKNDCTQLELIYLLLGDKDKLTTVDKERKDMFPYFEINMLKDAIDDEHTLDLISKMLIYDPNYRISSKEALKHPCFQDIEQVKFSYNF
Protein kinase 7 (PK7), Plasmodium falciparum 3D7 (PF3D7_0213400), sequence (Q7YTF7 1-343): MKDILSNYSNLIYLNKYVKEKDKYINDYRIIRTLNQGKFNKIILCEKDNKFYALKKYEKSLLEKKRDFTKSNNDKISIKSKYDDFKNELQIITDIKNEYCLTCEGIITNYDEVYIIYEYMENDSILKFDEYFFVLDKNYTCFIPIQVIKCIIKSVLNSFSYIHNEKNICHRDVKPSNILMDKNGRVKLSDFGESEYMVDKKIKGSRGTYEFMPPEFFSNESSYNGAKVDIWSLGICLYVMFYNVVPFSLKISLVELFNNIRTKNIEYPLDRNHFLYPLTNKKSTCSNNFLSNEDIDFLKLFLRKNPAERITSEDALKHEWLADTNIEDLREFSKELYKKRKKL

| SMILES | growth inhibition [1] | inhibition [2] | inhibition [3] [%] | growth inhibition [4] | outcome [5] | outcome [6] | outcome [7] | outcome [8] |
| --- | --- | --- | --- | --- | --- | --- | --- | --- |
| O=C(Nc1ccccc1)N(Cc1cccc(-c2cccc(CNCc3ccc4c(c3)OCO4)c2)c1)C1CCN(Cc2ccccc2)CC1 | 84% (active) | 96% (active) | 0 | 101% (active) | inactive | inactive | inactive | inactive |
| Cc1cccc2[nH]c(-c3ccc(-c4cccc(CN5CCCC(O)C5)c4)s3)nc12 (stereo not given) | 18% | 13% | 2 | 95% (active) | inactive | inactive | inactive | inactive |
| Cc1ccccc1C1CCN(C2CCC(NC(=O)/C=C/c3cc(F)ccc3C(F)(F)F)CC2)CC1 (stereo not given) | 25% | 90% (active) | 2 | 98% (active) | inactive | inactive | inactive | inactive |
| O=C(NCCNc1ccnc(Nc2ccc(F)cc2)n1)c1cc2ccccc2s1 | 34% | -1% | -11 | 99% (active) | inactive | inactive | inactive | inactive |
| Cc1[nH]c(C)c(C(F)(F)F)c(=O)c1-c1ccc(Oc2ccc(OC(F)(F)F)cc2)cc1 | 96% (active) | 0% | -6 | 97% (active) | inactive | inactive | inactive | inactive |
| COc1cc(CN=C(Nc2ccc(-c3ccccc3)cc2)Nc2ccc(C#N)cc2O)cc(OC)c1 | 64% (active) | -4% | 5 | 95% (active) | inactive | inactive | inactive | inactive |
| COc1ccc(Nc2nccc(N3CCC(NC(=O)c4cccc(NC(C)=O)c4)C3)n2)cc1 (stereo not given) | 84% (active) | -3% | -5 | 92% (active) | inactive | inactive | inactive | inactive |
| c1cc(CNc2ncc(-c3ccsc3)c(-c3nccs3)n2)ccn1 | 81% (active) | 18% | -7 | 89% (active) | inactive | inactive | inactive | inactive |
| COc1ccc(NC(=O)CCNc2cc(C)nc(NCCc3ccccc3)n2)cc1 | 0% | 3% | -2 | 85% (active) | inactive | inactive | inactive | inactive |
| CC(C)CCC[C@@H]([C@@H](CC1CCCCC1)C(=O)N[C@@H](CCCCNC(=O)OCc1ccccc1)C(=O)Nc1nccs1)N(O)C=O | 90% (active) | -4% | 3 | 98% (active) | inactive | inactive | inactive | inactive |
| COc1ccc(CN(C)CCCOc2ccc(NC(=O)c3cccc4c(=O)c5cccc(C)c5[nH]c34)cc2)cc1OC | 62% (active) | 3% | 1 | 96% (active) | inactive | inactive | inactive | inactive |
| Cc1ccc(F)c(OCC2CCN(c3ccc(C(=O)NC4CC4)cn3)CC2)c1 | 95% (active) | 4% | 2 | 94% (active) | inactive | inactive | inactive | inactive |
| CC(C)CCNCc1ccc(OCc2ccccc2COc2ccc(CNCCC(C)C)cc2I)c(I)c1 | 78% (active) | 99% (active) | 0 | 101% (active) | inactive | inactive | inactive | inactive |
| OC(c1n[nH]c(=S)n1-c1ccccc1)C(O)c1n[nH]c(=S)n1-c1ccccc1 (stereo not given) | 89% (active) | 18% | 4 | 92% (active) | inactive | inactive | inactive | inactive |
| CN1CCC[C@@H](Oc2cc3c(cc2Br)CCN3C(=O)Nc2ccc(-c3ccncc3)c(Cl)c2)C1 | 64% (active) | 26% | -7 | 99% (active) | inactive | inactive | inactive | inactive |
| O=C(/C=C/c1ccc(Cl)c(Cl)c1)NC1CCN(Cc2cccc(O)c2)CC1 | -1% | -3% | -1 | 94% (active) | inactive | inactive | inactive | inactive |
| CCCCNS(=O)(=O)c1ccc(NC(=O)c2cc([N+](=O)[O-])ccc2Cl)cc1 | 47% | 12% | -3 | 92% (active) | inactive | inactive | inactive | inactive |
| O=C(NCCCCCN1CCCN(C(=O)Nc2ccc(Cl)c(C(F)(F)F)c2)CC1)[C@@H]1C[C@H]1c1ccc(Cl)c(Cl)c1 | 1% | 41% | 3 | 100% (active) | inactive | inactive | inactive | inactive |
| Cc1cccc(OCCCCON2C(N)=NC(N)=NC2(C)C)c1C | 95% (active) | 65% (active) | -3 | 97% (active) | inactive | inactive | inactive | inactive |
| COc1ccc2ccccc2c1CON1C(N)=NC(N)=NC1(C)C | 5% | 25% | -7 | 94% (active) | inactive | inactive | inactive | inactive |

| SMILES | growth inhibition [1] | inhibition [2] | inhibition [3] [%] | growth inhibition [4] | outcome [5] | outcome [6] | outcome [7] | outcome [8] |
| --- | --- | --- | --- | --- | --- | --- | --- | --- |
| CC(C)N(CCOc1ccc2c(c1)N(C(=O)Nc1cc(Br)cc(C(F)(F)F)c1)CC2)C(C)C | 100% (active) | 8% | 5 | 101% (active) | inactive | inactive | inactive | inactive |
| Cc1cccnc1Nc1nc(-c2ccccn2)cs1 | 99% (active) | 60% (active) | -1 | 96% (active) | inactive | inactive | inactive | inactive |
| COc1ccc(CNc2nc(Nc3cccc(C#N)c3)nc(Nc3cccc(C#N)c3)n2)cc1Cl | 83% (active) | -4% | 4 | 101% (active) | inactive | inactive | inactive | inactive |
| CC(CN1CCN(C)CC1)C(=O)Nc1ccc(-c2ccc(-c3nc4ccccc4[nH]3)s2)cc1 (stereo not given) | 79% (active) | 5% | 4 | 100% (active) | inactive | inactive | inactive | inactive |
| CC(C)c1ccc(NC(=O)NC2CCN(CCCCCN(C)C(=O)/C=C/c3ccc(Cl)c(Cl)c3)C2)cc1 (stereo not given) | 3% | 28% | -2 | 99% (active) | inactive | inactive | inactive | inactive |
| CCNC(=O)Nc1ccc(-c2ccc(-c3nc4c(C)cccc4[nH]3)s2)cc1 | 13% | 18% | -2 | 96% (active) | inactive | inactive | inactive | inactive |
| CCOc1cc(CC)ccc1C1CCN(CCN2CCC(NC(=O)c3ccc(-c4ccc(C#N)cc4)cc3)CC2)CC1 | 71% (active) | 32% | 6 | 100% (active) | inactive | inactive | inactive | inactive |
| COc1ccc(CNC2CCN(C)CC2)cc1-c1ccc(S(=O)(=O)NCc2cccnc2)s1 | 3% | 10% | -4 | 100% (active) | inactive | inactive | inactive | inactive |
| CCCNc1nc(NCc2c(C)cccc2C)nc(NC(C)(C)C)n1 | 89% (active) | 15% | 2 | 91% (active) | inactive | inactive | inactive | inactive |
| CN(c1ccccc1)S(=O)(=O)c1cccc(NC(=O)c2ccc(-n3ccnc3)c([N+](=O)[O-])c2)c1 | -8% | 19% | 2 | 83% (active) | inactive | inactive | inactive | inactive |
| COc1ccc(Nc2nccc(N3CCC(NC(=O)C(C)c4ccc(Cl)cc4)CC3)n2)cc1 (stereo not given) | 52% (active) | 18% | -2 | 94% (active) | inactive | inactive | inactive | inactive |
| O=c1cc(NCCCNCc2cccc(I)c2)[nH]c2ccccc12 | 9% | 10% | -1 | 90% (active) | inactive | inactive | inactive | inactive |
| Cc1cnc(Nc2ccccc2)nc1NCCC(=O)Nc1ccccc1 | 7% | 10% | 3 | 89% (active) | inactive | inactive | inactive | inactive |
| CCCCCCN1CCC(NCc2ccc(C)cc2)CC1 | 4% | 16% | -1 | 93% (active) | inactive | inactive | inactive | inactive |
| CN1CCN(c2ccnc3ccc(NC(=O)Nc4cccc5c(Br)cccc45)cc23)CC1 | 96% (active) | 7% | 6 | 100% (active) | inactive | inactive | inactive | inactive |
| O=c1c2ccccc2[nH]c2nc3ccccc3c(Nc3ccccc3)c12 | 97% (active) | 8% | 6 | 98% (active) | inactive | inactive | inactive | inactive |
| Cc1cccc(-c2nn(-c3ccccc3)c3[nH]c(=O)c(CNC4CCCC4)cc23)c1 | 97% (active) | 18% | -2 | 98% (active) | inactive | inactive | inactive | inactive |
| COc1ccccc1NC(=S)N/N=C/c1ccc(O)cc1O | 80% (active) | 35% | -5 | 89% (active) | inactive | inactive | inactive | inactive |
| CS(=O)(=O)c1ccc2c(c1)CCN(CCC1CCC(NC(=O)C(=Cc3ccc(Cl)cc3Cl)c3ccc(-c4ccccc4)cc3)CC1)CC2 (stereo not given) | 16% | 33% | -1 | 81% (active) | inactive | inactive | inactive | inactive |
| Cc1ccc(-n2cc(CNCC3CCN(CCO)CC3)c(-c3ccc(F)cc3)n2)cc1 | 18% | 29% | -1 | 91% (active) | inactive | inactive | inactive | inactive |
